Screening results from PubChem BioAssay.
Compounds with a hit are over-represented: about 0.93% of the library has one in this group of screens.
RPL19A-GFP yeast: alters RPL19A-GFP fluorescence in TOR pathway yeast screen; percent response vs DMSO, % at 10 µM; actives 0.3% (n = 330,000); AID 2025; S. cerevisiae RPL19A-GFP strain, flow cytometry, 3 h; hits give low values;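 active = percent response vs DMSO below 50%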;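 note: median channel GFP fluorescence of the barcoded RPL19A-GFP strain; lower means less RPL19A-GFP as with rapamycin TOR inhibition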
LAP4-GFP MLPCN: modulators of TOR pathway LAP4-GFP in S. cerevisiae | S. cerevisiae LAP4-GFP multiplex, flow cytometry GFP, 3 h; median GFP as percent of DMSO wells | GFP response vs DMSO, % at 10 µM | actives 0.34% (n = 320,000);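 active = GFP response vs DMSO above a set limit, about the screen mean plus 3 SD, cut at about 150% in these data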
AGP1-GFP MLPCN: modulators of TOR pathway AGP1-GFP in S. cerevisiae. S. cerevisiae AGP1-GFP multiplex flow cytometry, 3 h; GFP as percent of DMSO wells. GFP response vs DMSO, % at 10 µM. actives 0.02% (n = 320,000). AID 2066;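 active = GFP response relative to DMSO above a set limit, near screen average plus 3 SD, cut at about 150% in these data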;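 note: median GFP channel fluorescence of the gated AGP1 strain per well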
CIT2 TOR yeast: yeast TOR pathway CIT2-GFP modulation | S. cerevisiae CIT2-GFP strain, flow cytometry, 3 h; 100 means same as DMSO wells | GFP response vs DMSO, % at 10 µM | actives 0.065% (n = 320,000);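 active = GFP response relative to DMSO above a set limit, near the screen mean plus 3 SD, cut at about 150% in these data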;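 note: ratio of well median GFP fluorescence to mean of DMSO wells on the plate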
MEP2-GFP yeast: alters MEP2-GFP fluorescence in TOR pathway yeast screen; S. cerevisiae MEP2-GFP strain, flow cytometry GFP, 3 h; 100% = DMSO control level; actives 0.51% (n = 330,000); GFP response vs DMSO, % at 10 µM;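 active = GFP response versus DMSO above a set limit, roughly screen mean plus 3 SD, cut at about 180% in these data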;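 note: median GFP fluorescence of the barcode-gated MEP2-GFP cells per well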
LAP4 cherry2: reconfirmed LAP4-GFP TOR pathway modulator in yeast; actives 20% (n = 590); AID 2621; shares compounds with LAP4-GFP MLPCN; GFP response vs DMSO, % at 10 µM; S. cerevisiae LAP4-GFP strain, flow cytometry GFP, 3 h;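 active = GFP signal as percent of the solvent control above about 150%, meaning raised reporter expression, limit read from the data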
MEP2 cherry2: reconfirmed MEP2-GFP TOR pathway modulator in yeast; shares compounds with LAP4-GFP MLPCN; S. cerevisiae MEP2-GFP strain, flow cytometry GFP, 3 h; GFP response vs DMSO, % at 10 µM; actives 10% (n = 590);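 active = GFP signal above 150% of the solvent control wells, that is a rise of more than half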;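 note: median channel GFP fluorescence of all gated yeast cells per well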
RPL19A-GFP pick2: second confirmation of modulators of TOR reporter RPL19A-GFP in yeast; S. cerevisiae RPL19A-GFP strain, flow cytometry GFP, 3 h; hits give low values; 100% means same as DMSO wells; shares compounds with LAP4-GFP MLPCN; GFP response vs DMSO, % at 10 µM; actives 3% (n = 590);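 active = under 65% GFP response relative to DMSO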;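 note: median GFP channel fluorescence per well over the all cells gate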
CIT2 GFP CP2: reconfirmed modulator of CIT2-GFP TOR reporter in yeast. shares compounds with LAP4-GFP MLPCN. actives 8% (n = 590). GFP response vs DMSO, % at 10 µM. S. cerevisiae CIT2-GFP strain, flow cytometry GFP, 3 h; DMSO control wells read 100%;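 active = GFP response vs DMSO above about 150%, limit read from the data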;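 note: median green fluorescence per well over all gated yeast cells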
AGP1 GFP CP2: reconfirmed modulator of AGP1-GFP TOR reporter in yeast | shares compounds with LAP4-GFP MLPCN | S. cerevisiae AGP1-GFP strain, flow cytometry GFP, 3 h | percent response vs DMSO, % at 10 µM | 590 tested, under 10 active | AID 2643;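 active = over 150 percent of DMSO response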;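 note: median GFP channel fluorescence over all cells without mother daughter split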
s288c autofluor: compound is autofluorescent in yeast s288c cells; 610 tested, under 10 active; shares compounds with LAP4-GFP MLPCN; S. cerevisiae s288c, 520 nm autofluorescence, flow cytometry, 3 h; hits give high values; zero means same as solvent-only cells; fluorescence change (kMESF span) at 33 µM;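 active = fluorescence span over the dose series, or activity score, above about 33, limit read from the data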
s288c autofl DR: yeast s288c autofluorescence artifact in dose response | shares compounds with LAP4-GFP MLPCN | S. cerevisiae s288c parental, compound autofluorescence, flow cytometry, 3 h | fluorescence change (span) at 33 µM | 110 tested, under 10 active | AID 488829;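 active = fluorescence change span, or the activity score built from it, above 25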
TORC1 bypass: wildtype yeast growth loss with TORC1 bypass cells unaffected; shares compounds with LAP4-GFP MLPCN; S. cerevisiae BY4741 spot growth rating, 48-72 h; hits give low values; growth rating (0-3) at 30 µM; 120 tested, under 10 active; AID 504456;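 active = growth rating at most 1 for wild type yeast while the TORC1 bypass strain still grows fully, rated 3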
A number is an active result; 0 = inactive; - = no result shown.

SMILES	RPL19A-GFP yeast	LAP4-GFP MLPCN	AGP1-GFP MLPCN	CIT2 TOR yeast	MEP2-GFP yeast	LAP4 cherry2	MEP2 cherry2	RPL19A-GFP pick2	CIT2 GFP CP2	AGP1 GFP CP2	others
Nc1ccc2ccc3cccc[n+]3c2c1	0	0	0	191	224	-	-	-	-	-	s288c autofluor=0
CCN1CCN(c2ccc(N)cc2C)CC1	0	0	0	0	0	0	0	0	0	0
Cc1ccc2cccc(OC(=O)N(C)c3ccccc3)c2n1	0	0	0	0	0	-	-	-	-	-
CN(C)C(=S)SSC(=S)N(C)C	0	201	0	0	0	0	0	0	0	0
CCC(Oc1cc(Cl)ccc1Cl)C(=O)N1CCC2(CC1)OCCO2 (centres undefined)	0	0	0	167	0	0	0	0	0	0
O=C1NC(=O)C(=Cc2ccc(SC3CCCCC3)o2)C(=O)N1	0	0	0	0	0	0	0	0	0	0
C=CCn1c(O)c(C=NCCCn2ccnc2)c(=O)[nH]c1=O	0	0	0	0	0	-	-	-	-	-
C=C1C(=O)O[C@@H]2C[C@@H](C)[C@H]3C=CC(=O)[C@]3(O)C[C@@H]12	0	0	0	0	207	0	0	0	0	0
Fc1ccc(C(OCCN2CCN(CCCc3ccccc3)CC2)c2ccc(F)cc2)cc1	0	208	0	0	0	0	0	0	0	0
COc1ccc2c(C)c(CCC(=O)N3C[C@H]4C[C@@H](C3)c3cccc(=O)n3C4)c(=O)oc2c1	0	0	0	0	0	-	-	-	-	-
CCN1CCN(c2ccc(N)cc2)CC1	0	0	0	0	0	-	-	-	-	-
NS(=O)(=O)c1ccc(-c2ccc(C=C3C(=O)NC(=O)NC3=O)o2)cc1	0	0	0	0	0	-	-	-	-	-
NC1=C([N+](=O)[O-])C(c2ccc3c(c2)OCO3)c2c(c3ccccc3oc2=O)O1 (centres undefined)	0	0	0	0	0	-	-	-	-	-
C[C@H]1C[C@@H](C)C(=O)[C@@H]([C@H](O)CC2CC(=O)NC(=O)C2)C1	0	0	0	0	0	0	159	0	0	0	s288c autofluor=0;s288c autofl DR=0;TORC1 bypass=0
Cc1nn(Cc2ccccc2)c(Cl)c1C(=O)OCC(=O)Nc1cccc2ccccc12	0	0	0	0	0	-	-	-	-	-
C=C1C(O)[C@@H]2O[C@]3(CC[C@H](/C=C/C(C)[C@@H]4CC(C)=CC5(O[C@H](C[C@@](C)(O)C(=O)O)CCC5O)O4)O3)CC[C@H]2O[C@@H]1C(O)CC(C)[C@H]1OC2(CCCCO2)CCC1C (some centres undefined)	0	267	0	0	0	268	0	0	0	0	s288c autofluor=0
O=C(CCCOc1ccc(Cl)cc1Cl)N1CCC2(CC1)OCCO2	0	0	0	0	0	-	-	-	-	-
O=c1oc2ccccc2c(O)c1[C@H]1c2ccc(O)cc2Oc2c1c(=O)oc1ccccc21	0	243	0	0	0	-	-	-	-	-	s288c autofluor=0
C[n+]1c(-c2ccccc2)c2cc(N)ccc2c2ccc(N)cc21	0	0	0	0	0	-	-	-	-	-
CCOc1ccc(N2C(=O)/C(=C\c3cccs3)C(=O)NC2=S)cc1	0	0	0	0	0	168	0	0	0	0	s288c autofluor=0
COc1ccc(OCC(=O)N2CCN(C/C=C/c3ccccc3)CC2)cc1	0	0	0	0	0	-	-	-	-	-
Cc1cccc(NC(=O)C(C)N2CC=C(c3ccccc3)CC2)c1 (centres undefined)	0	0	0	0	0	-	-	-	-	-
CCOc1ccc(N2C(=O)/C(=C/c3ccco3)C(=O)NC2=S)cc1	0	0	0	0	0	-	-	-	-	-
